According to PubChem BioAssay AID1159580 (chemical genetic matrix, 2015):
Where “and” joins values, the source holds several entries; their conditions need not be identical. Identical values can stand only once. Screen size: about 5,500 compounds; about 2,000 (36%) were called active. About 18% were inconclusive and are not listed. Rule as the data show it: active = normalized growth mostly below about 0.91 (no sharp cut-off); inconclusive = no clear call, values can overlap the other calls; inactive = mostly above about 0.92. The list shows a part of the results.

Test: chemical genetic growth profiling, strain panel (AID 1159580);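 also: tested at 20 µM; growth read once vehicle control cultures reached saturation at 30 °C; 1 = growth at the plate median or of vehicle wells; lower values mean less growth of the strain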
Conditions: S. cerevisiae deletion strains, growth OD

Measured: normalized growth

CNC(C)[C@H](O)c1ccccc1 (stereo partly drawn)
inactive: locus YAL013W, strain DEP1, hits give low values 1 | locus YAL021C, strain ccr4, hits give low values 1.03 | locus YAL026C, strain drs2, hits give low values 1.01 | locus YAL030W, strain snc1, hits give low values 1.01 | locus YBL061C, strain skt5, hits give low values 1.02 | locus YBR009C, strain hhf1, hits give low values 0.977 | locus YBR021W, strain FUR4, hits give low values 1.07 | locus YBR023C, strain chs3, hits give low values 1.01 | locus YBR171W, strain sec66, hits give low values 0.993 | locus YBR229C, strain ROT2, hits give low values 1.01 | locus YBR231C, strain swc5, hits give low values 1.01 | locus YBR279W, strain paf1, hits give low values 1 | locus YCL011C, strain gbp2, hits give low values 1.01 | locus YCL016C, strain dcc1, hits give low values 1.04 | locus YCL029C, strain bik1, hits give low values 1 | locus YCL061C, strain MRC1, hits give low values 0.995 | locus YCL069W, strain vba3, hits give low values 0.986 | locus YCR088W, strain abp1, hits give low values 0.989 | locus YDL005C, strain med2, hits give low values 0.999 | locus YDL035C, strain GPR1, hits give low values 1.05 | locus YDL040C, strain nat1, hits give low values 1 | locus YDL074C, strain BRE1, hits give low values 1.02 | locus YDL101C, strain DUN1, hits give low values 1.01 | locus YDL134C, strain PPH21, hits give low values 1.04 | locus YDL185W, strain tfp1, hits give low values 0.991 | locus YDL192W, strain arf1, hits give low values 0.998 | locus YDR001C, strain nth1, hits give low values 0.996 | locus YDR069C, strain doa4, hits give low values 1.02 | locus YDR101C, strain arx1, hits give low values 1.02 | locus YDR137W, strain rgp1, hits give low values 1 | locus YDR159W, strain sac3, hits give low values 0.995 | locus YDR162C, strain NBP2, hits give low values 1.02 | locus YDR195W, strain ref2 1.01 | locus YDR297W, strain sur2, hits give low values 1.01 | locus YDR318W, strain mcm21, hits give low values 1 | locus YDR334W, strain swr1, hits give low values 0.983 | locus YDR335W, strain msn5, hits give low values 1.03 | locus YDR388W, hits give low values 0.995 | locus YDR392W, strain spt3, hits give low values 1.05 | locus YDR502C, strain sam2, hits give low values 0.997 | locus YEL003W, strain gim4, hits give low values 0.992 | locus YEL037C, strain rad23, hits give low values 0.986 | locus YEL061C, strain CIN8 (second series), hits give low values 0.993 | locus YEL061C, strain CIN8, hits give low values 1.02 | locus YER015W, strain faa2, hits give low values 1.01 | locus YER016W, strain bim1, hits give low values 1.03 | locus YER110C, hits give low values 0.986 | locus YER111C, strain swi4, hits give low values 1 | locus YER155C, strain BEM2 (second series), hits give low values 1.02 | locus YER155C, strain BEM2, hits give low values 1.01 | locus YER167W, strain BCK2, hits give low values 1.02 | locus YFR010W, strain ubp6, hits give low values 0.96 | locus YGL078C, strain dbp3, hits give low values 0.994 | locus YGL086W, strain mad1, hits give low values 1.01 | locus YGL167C, strain pmr1, hits give low values 1.01 | locus YGL173C, strain kem1, hits give low values 1.01 | locus YGL227W, strain vid30, hits give low values 0.994 | locus YGL240W, strain doc1, hits give low values 0.993 | locus YGL248W, strain PDE1, hits give low values 1.02 | locus YGL253W, strain hxk2, hits give low values 1.01 | locus YGR078C, strain PAC10, hits give low values 1.02 | locus YGR135W, strain pre9, hits give low values 0.986 | locus YGR229C, strain SMI1, hits give low values 1.02 | locus YGR252W, strain gcn5, hits give low values 0.98 | locus YHR013C, strain ard1, hits give low values 1.04 | locus YHR027C, strain rpn1, hits give low values 0.998 | locus YHR030C, strain SLT2, hits give low values 1.02 and 1.05 | locus YHR079C, strain IRE1 (second series), hits give low values 1 | locus YHR079C, strain IRE1, hits give low values 1.03 | locus YHR094C, strain hxt1, hits give low values 0.989 | locus YHR129C, strain ARP1, hits give low values 1.01 | locus YHR142W, strain chs7, hits give low values 1 | locus YHR200W, strain rpn10, hits give low values 0.999 | locus YIL066C, strain RNR3, hits give low values 1.03 | locus YIL073C, strain SPO22, hits give low values 0.991 | locus YIL125W, strain kgd1, hits give low values 1 | locus YIR030C, strain dcg1, hits give low values 1 | locus YJL092W, strain hpr5, hits give low values 1 | locus YJL095W, strain BCK1 (second series), hits give low values 1.01 | locus YJL095W, strain BCK1, hits give low values 1.01 and 1.06 | locus YJL115W, strain asf1, hits give low values 0.993 | locus YJL129C, strain trk1, hits give low values 1.01 | locus YJL134W, strain LCB3, hits give low values 1 | locus YJL154C, strain vps35, hits give low values 0.986 | locus YJL164C, strain tpk1, hits give low values 1.01 | locus YJL166W, strain qcr8, hits give low values 1.01 | locus YJL168C, strain set2, hits give low values 0.991 | locus YJL187C, strain SWE1 (second series), hits give low values 1.01 | locus YJL187C, strain SWE1, hits give low values 1.02 | locus YJR043C, strain POL32, hits give low values 1.04 | locus YJR066W, strain TOR1, hits give low values 0.972 | locus YKL009W, strain mrt4, hits give low values 0.992 | locus YKL068W, hits give low values 0.995 | locus YKL085W, strain MDH1 (second series), hits give low values 1.03 | locus YKL085W, strain MDH1, hits give low values 1.03 | locus YKL160W, strain elf1, hits give low values 1.05 | locus YKL190W, strain CNB1, hits give low values 1.01 | locus YKR001C, strain vps1, hits give low values 0.997 | locus YKR026C, strain gcn3, hits give low values 0.995 | locus YKR091W, strain srl3, hits give low values 1 | locus YLL001W, strain dnm1, hits give low values 1.02 | locus YLL026W, hits give low values 1.02 | locus YLL041C, strain sdh2, hits give low values 0.996 | locus YLR027C, strain aat2, hits give low values 1.02 | locus YLR039C, strain RIC1, hits give low values 0.978 | locus YLR058C, strain SHM2, hits give low values 1.01 | locus YLR102C, strain apc9, hits give low values 0.986 | locus YLR113W, strain HOG1, hits give low values 1.08 | locus YLR221C, strain rsa3, hits give low values 0.984 | locus YLR258W, strain gsy2, hits give low values 1.03 | locus YLR262C, strain YPT6 (second series), hits give low values 0.972 | locus YLR262C, strain YPT6, hits give low values 0.983 | locus YLR268W, strain sec22, hits give low values 0.993 | locus YLR320W, strain mms22, hits give low values 0.994 | locus YLR330W, strain CHS5, hits give low values 1.01 | locus YLR342W, strain FKS1 (second series), hits give low values 1.05 | locus YLR342W, strain FKS1, hits give low values 1.02 | locus YLR357W, strain rsc2, hits give low values 0.958 | locus YLR370C, strain arc18, hits give low values 1.03 | locus YLR371W, strain rom2, hits give low values 0.987 | locus YLR384C, strain iki3, hits give low values 0.995 | locus YLR418C, strain cdc73, hits give low values 1.01 | locus YML016C, strain PPZ1, hits give low values 1.01 | locus YML032C, strain rad52, hits give low values 1 | locus YML120C, strain ndi1, hits give low values 0.996 | locus YML124C, strain tub3, hits give low values 0.991 | locus YMR058W, strain fet3, hits give low values 0.999 | locus YMR078C, strain ctf18, hits give low values 0.989 | locus YMR125W, strain sto1, hits give low values 0.955 | locus YMR129W, hits give low values 1.02 | locus YMR205C, strain PFK2, hits give low values 1 | locus YMR223W, strain ubp8, hits give low values 0.998 | locus YMR231W, strain pep5, hits give low values 1 | locus YMR263W, strain SAP30, hits give low values 1.01 | locus YMR307W, strain GAS1, hits give low values 1.17 | locus YNL067W, strain RPL9B, hits give low values 1 | locus YNL071W, strain lat1, hits give low values 0.991 | locus YNL183C, strain NPR1, hits give low values 0.982 | locus YNL209W, strain ssb2, hits give low values 0.999 | locus YNL233W, strain BNI4, hits give low values 1.02 | locus YNL248C, strain rpa49, hits give low values 0.969 | locus YNL250W, strain rad50, hits give low values 0.989 | locus YNL271C, strain bni1, hits give low values 0.982 | locus YNL298W, strain CLA4, hits give low values 1.02 | locus YNL307C, strain MCK1, hits give low values 1 | locus YNL322C, strain KRE1 (second series), hits give low values 1.01 | locus YNL322C, strain KRE1, hits give low values 1.05 | locus YNR049C, strain mso1, hits give low values 0.996 | locus YNR052C, strain pop2, hits give low values 1 | locus YOL006C, strain TOP1, hits give low values 1.16 | locus YOL012C, strain htz1 1.33 | locus YOL147C, strain pex11, hits give low values 0.982 | locus YOR001W, strain rrp6, hits give low values 0.934 | locus YOR061W, strain CKA2, hits give low values 1.02 | locus YOR069W, strain VPS5, hits give low values 1.01 | locus YOR070C, strain gyp1, hits give low values 1.02 | locus YOR080W, strain dia2, hits give low values 1.01 | locus YOR083W, strain WHI5, hits give low values 1.04 | locus YOR106W, strain vam3, hits give low values 1.03 | locus YOR136W, strain idh2, hits give low values 1 | locus YOR144C, strain elg1, hits give low values 0.995 | locus YOR184W, strain ser1, hits give low values 1 | locus YOR231W, strain MKK1, hits give low values 1.06 | locus YOR265W, strain rbl2, hits give low values 1.01 | locus YOR270C, strain vph1, hits give low values 0.952 | locus YOR290C, strain snf2, hits give low values 1.06 | locus YOR316C, strain cot1, hits give low values 0.995 | locus YPL051W, strain arl3, hits give low values 1.03 | locus YPL055C, strain LGE1, hits give low values 1.01 | locus YPL078C, strain atp4, hits give low values 1.03 | locus YPL106C, strain sse1, hits give low values 1.04 | locus YPL240C, strain hsp82, hits give low values 0.992 | locus YPL256C, strain CLN2, hits give low values 1.04 | locus YPR119W, strain clb2, hits give low values 0.991 | locus YPR141C, strain kar3, hits give low values 0.985 | locus YPR163C, strain tif3, hits give low values 0.998 | locus YPR167C, strain met16, hits give low values 0.99 | strain wtn01, hits give low values 1
